In PubChem BioAssay AID1443 (Sanford-Burnham Center for Chemical Genomics, 2008):
The whole screen tested about 220,000 compounds, of which about 880 (0.4%) were called active. The sample as a whole holds a higher share of actives than the screen did. Values without a mark were called inactive.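 The calls were made as follows: active = cell killing above 50% in the first pass at 4 µM, then a duplicate retest at 5 µM averaging 50% or more; inactive = the rest.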

Assay: PPC-1 cell viability loss under TRAIL – PPC-1 cells, ATPLite luminescence, uHTS, TRAIL potentiator project, primary screen (AID 1443);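 also: plate controls were cells with TRAIL plus DMSO for no effect and medium-only wells lacking cells for full effect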
Details: PPC-1 cells + TRAIL, active compounds read high; at 4 µM unless noted
With CC1(C)N=C(c2ccccn2)C(C)(C)N1O the cell killing (% activity) was 22.7%.
For Clc1ccc2nc(-c3ccccc3)nc(C(Cl)Cl)c2c1, the cell killing (% activity) was 79.2% [at 5 µM] (active).
Clc1cccc(-c2nc(NCC3CCCO3)c3ccccc3n2)c1 (stereo unspecified) gave a cell killing (% activity) of -5.4%.
With COCc1nnc(NC(=O)c2ccc3c(c2)OCO3)s1 the cell killing (% activity) was 21.9%.
For Cn1c(=NC(=O)c2cnccn2)sc2ccccc21, the cell killing (% activity) was 53.2% [at 5 µM] (active).
Work on CC(C)C(C)(C#N)NC(=O)CSc1nc2scc(-c3ccccc3)c2c(=O)[nH]1 (stereo unspecified) yielded a cell killing (% activity) of 22.3%.
With COc1cc(/C=N/NC(=O)c2ccccc2)ccc1OS(=O)(=O)c1ccccc1 the cell killing (% activity) was 21.5%.
For N#C/C(=C\C1=C(N2CCOCC2)C(=C\c2ccccc2)/CC1)C(=O)Nc1ccccc1F, the cell killing (% activity) was 3.4%.
CC(C)n1cnc2c(Nc3cccc(Cl)c3)nc(N(CCO)CCCO)nc21 gave a cell killing (% activity) of 8.8%.
With O=c1c2cc(-c3ccccc3)sc2nc2n1N=C(c1cccs1)CS2 the cell killing (% activity) was 30.8%.
CC(=O)c1sc(NC(=O)c2cccc3ccccc23)nc1C showed a cell killing (% activity) of 32%.
For COc1ccccc1NC(=O)CCSc1nnc(-c2ccc(O)cc2)o1, the cell killing (% activity) was -2.2%.
Cc1cc(NC(=O)CN2CCCC(C)C2)n(-c2nc3ccccc3s2)n1 (stereo unspecified) gave a cell killing (% activity) of -3.9%.
With O=[N+]([O-])c1ccc(N2CCN(S(=O)(=O)c3ccccc3)CC2)cc1N1CCc2ccccc2C1 the cell killing (% activity) was 8.9%.
With COC(=O)c1sc(NC(=S)NC(=O)c2ccc(C)cc2)nc1C the cell killing (% activity) was 27.1%.
Compound c1ccc(-c2cn3cccnc3n2)cc1 has a cell killing (% activity) of 13.7%.
CS(=O)(=O)N(CC(=O)N/N=C/c1ccccn1)c1ccc(Oc2ccccc2)cc1 gave a cell killing (% activity) of 2.8%.
For COc1ccc(C(=O)Nc2ccccc2C(=O)N/N=C/c2ccc(O)c(OC)c2)cc1, the cell killing (% activity) was 96.7% [at 5 µM] (active).
Compound Cc1c(C2=CCN(S(=O)(=O)c3ccc(Cl)cc3)CC2)c2ccccc2n1C has a cell killing (% activity) of 31.7%.
For Nc1ccccc1SC(C[N+](=O)[O-])c1ccccc1 (stereo unspecified), the cell killing (% activity) was 6.4%.
CCOC(=O)N1CCN(CC(=O)Nc2cc(C)nn2-c2nc3ccccc3s2)CC1 showed a cell killing (% activity) of -8.9%.
COc1ccc(NC(=O)C2=NNC(=O)CC2)cc1S(=O)(=O)N1CCCCC1 showed a cell killing (% activity) of 2.4%.
Compound Cc1ccccc1NC(=S)N(CCCN1CCOCC1)Cc1cccs1 has a cell killing (% activity) of 8.5%.
Cc1cc(C)nc(NC(=O)/C=C/c2ccc(Cl)cc2)n1 showed a cell killing (% activity) of -2.4%.
Compound O=C(O)/C=C/c1cn(-c2ccccc2)nc1-c1cccs1 has a cell killing (% activity) of 15.1%.
O=C(NNC(=O)c1ccc(Cl)cc1Cl)c1cccs1 gave a cell killing (% activity) of 35.4%.
O=C(Cc1cccs1)N/N=C/c1ccc(OCc2ccccc2)cc1 showed a cell killing (% activity) of 20%.
In the case of CC(C)CNC(=S)Nc1ccc(F)cc1, the cell killing (% activity) is reported as 31.5%.
CN1c2ccccc2-c2nc3ccccc3n2C1c1ccco1 (stereo unspecified) showed a cell killing (% activity) of 12%.
In the case of Cc1nonc1C(=O)N/N=C/c1ccc(O)cc1, the cell killing (% activity) is reported as -5.1%.
For COc1cccc(CC(=O)Nc2ccc(-c3csc(C)n3)cc2)c1, the cell killing (% activity) was 2.3%.
Work on Cc1nc(-c2ccc(Cl)cc2)sc1C(=O)CBr yielded a cell killing (% activity) of 11.1%.
For COc1ccccc1N1CCN(C(=O)c2ccc(Cl)c(S(=O)(=O)N3CCCC3)c2)CC1, the cell killing (% activity) was 0.9%.
CCCCCCCNc1nc(Cl)nc(NCCO)n1 showed a cell killing (% activity) of 17.1%.
COc1cccc(NC(=O)CC(c2ccc(OC(C)C)cc2)c2ccccc2OC)c1 (stereo unspecified) gave a cell killing (% activity) of 22.6%.
Work on COc1ccc(NC(=O)C2CCC(CNc3c(N4CCCCC4)c(=O)c3=O)CC2)c(OC)c1 (stereo unspecified) yielded a cell killing (% activity) of -39.4%.
Cc1nc2cc3c(cc2s1)OCO3 gave a cell killing (% activity) of 9%.
In the case of Cc1noc(/C=C/c2ccco2)c1S(=O)(=O)N1CCC(C(=O)Nc2ccc(Cl)cn2)CC1, the cell killing (% activity) is reported as 24.3%.
CCC(C)N1C(=S)SC(C)(C)C1N(O)C(=O)NC1CCCCC1 (stereo unspecified) gave a cell killing (% activity) of 13.9%.
With COc1cccc(/C=N/NC(=O)c2cccc([N+](=O)[O-])c2)c1OS(=O)(=O)c1ccc(C)cc1 the cell killing (% activity) was -0.7%.
Fc1ccccc1Cc1ccc(Cl)nn1 showed a cell killing (% activity) of 22.4%.
For CCOc1cc(NC(=O)c2ccccn2)c(OCC)cc1NC(=O)c1ccc(OC)cc1, the cell killing (% activity) was 6.2%.
For CC(NC(=O)CCC(=O)N1CCN(S(=O)(=O)c2ccc(Cl)cc2)CC1)c1ccccc1 (stereo unspecified), the cell killing (% activity) was 16.9%.
CC[C@@H](C)[C@@H](C(=O)N1CCN(C(=O)OC(C)(C)C)CC1)n1cc(CCC(=O)O)nn1 gave a cell killing (% activity) of 19%.
In the case of O=C(CSc1nnc(-c2ccc([N+](=O)[O-])cc2)o1)Nc1ccccn1, the cell killing (% activity) is reported as 51% [at 5 µM] (active).
For O=C(COC(=O)Cc1ccc(Br)cc1)Nc1c(F)c(F)c(F)c(F)c1F, the cell killing (% activity) was 17%.
Compound CC(=O)c1cc(-c2ccccc2)n(CC(=O)NC2CCCCC2)c1C has a cell killing (% activity) of 6.9%.
For CCNC(=O)COC(=O)/C=C/c1c(C)nn(Cc2cccc(OC)c2)c1Cl, the cell killing (% activity) was -7.2%.
Compound COc1ccc(OC)c(NC(=O)N[C@H](Cc2ccccc2)C(=O)NN)c1 has a cell killing (% activity) of -4.7%.
COc1ccc(Cl)cc1NC(=O)Cn1nc(-c2ccc(C)cc2)n(C)c1=S gave a cell killing (% activity) of 14.2%.
In the case of OCCCNc1nccc(-c2cc(Nc3cccc(Cl)c3)ncn2)n1, the cell killing (% activity) is reported as 80.9% (active).
For Nn1c(SCC(=O)NC2CCCC2)nnc1-c1ccccc1F, the cell killing (% activity) was 2.5%.
CN1C(=O)/C(=C/C=C2\SCCN2C)OC1=S showed a cell killing (% activity) of 7.1%.
With CCN1CCC2(CC1)N=C(c1ccc(F)cc1)C(=S)N2C(=O)c1ccc(C)cc1 the cell killing (% activity) was 5.2%.
For Cc1ccc(-c2cn3cc(C)ccc3n2)cc1, the cell killing (% activity) was 86.4% [at 5 µM] (active).
In the case of COc1ccc(C(=O)/C=C/Nc2ccccn2)cc1, the cell killing (% activity) is reported as 74.5% [at 5 µM] (active).
For N=c1n(CCc2ccccc2)c2ccccc2n1Cc1ccccc1F, the cell killing (% activity) was 53.1% (active).
With Cc1ccc(-n2[nH]c(C)c(/C=N/NC(=O)c3cccc([N+](=O)[O-])c3)c2=O)cc1C the cell killing (% activity) was 60.3% (active).
For O=C(Nc1nc2ccccc2s1)c1ccc2c(c1)OCO2, the cell killing (% activity) was 61.1% (active).
In the case of COCCn1c(C)cc(C2=NNC(=Nc3ccc(F)cc3)SC2)c1C, the cell killing (% activity) is reported as 12.3%.
CCCc1cc(=O)[nH]c(SCC(=O)N2CCN(S(=O)(=O)c3ccc(C)cc3C)CC2)n1 gave a cell killing (% activity) of -8.7%.
Work on Cn1cnc([N+](=O)[O-])c1Sc1n[nH]c(N)n1 yielded a cell killing (% activity) of -16.4%.
With CCCCSc1nnc2c(n1)OC=Nc1ccccc1-2 the cell killing (% activity) was 11.9%.
O=C(c1ccc(F)cc1)n1cc(C(=S)N2CCOCC2)c2ccccc21 gave a cell killing (% activity) of 21%.
With O=C(Oc1ccc(-c2nc(-c3ccccn3)no2)cc1)c1ccccc1 the cell killing (% activity) was 54.2% [at 5 µM] (active).
For Cc1ccnc(NC(=O)Cn2ccc([N+](=O)[O-])n2)c1, the cell killing (% activity) was -4.4%.
With O=c1cnnc(Nc2ccccc2)[nH]1 the cell killing (% activity) was 30.6%.
Compound O=C(CCS(=O)(=O)c1ccccc1Cl)Nc1ccc(S(=O)(=O)Nc2ncccn2)cc1 has a cell killing (% activity) of 1.8%.
CCc1ccccc1NC(=O)CSc1nnc(-c2ccncc2)o1 showed a cell killing (% activity) of -4.8%.
In the case of COc1ccc(CNC(=O)C(Cc2ccccc2)n2cccc2)cc1 (stereo unspecified), the cell killing (% activity) is reported as -1.5%.
CNC(=O)NC(=O)C(OC(=O)c1cccc(S(=O)(=O)N2CCCCC2)c1)c1ccccc1 (stereo unspecified) gave a cell killing (% activity) of 8.9%.
In the case of Cc1ccc(SCC(=O)c2sc(-c3ccccc3)nc2C)cc1, the cell killing (% activity) is reported as 8.5%.
For Cc1cccc(NC(=O)C2CC(=O)OC23CCCC3)c1 (stereo unspecified), the cell killing (% activity) was -2.2%.
Cc1csc(SCC(=O)Nc2sccc2C#N)n1 gave a cell killing (% activity) of 10.6%.
For CCC(C)Cn1c(O)cc2nn(-c3nc4ccccc4s3)c(=O)c-2c1C (stereo unspecified), the cell killing (% activity) was 56% [at 5 µM] (active).
Work on COc1ccc(-c2noc(-c3ccc(C)cc3)n2)cc1 yielded a cell killing (% activity) of 25.4%.
For COc1ccc(-c2csc(Nc3ccccn3)n2)cc1, the cell killing (% activity) was 26.9%.
For CN(Cc1ccccc1)Cc1ccccc1F, the cell killing (% activity) was 10.6%.
Work on CCN(CC(=O)Nc1ccc(S(=O)(=O)N2CCCC2)cc1)CC(=O)Nc1cccc(OC)c1 yielded a cell killing (% activity) of 6.9%.
For NS(=O)(=O)c1ccc(NC(=S)Nc2ccc(Br)c(Cl)c2)cc1, the cell killing (% activity) was 12%.
For COc1ccc(-c2nc(-c3ccccc3)no2)c(OC)c1, the cell killing (% activity) was 68% [at 5 µM] (active).
Work on O=C(Oc1ccccc1)c1ccc2nccnc2c1 yielded a cell killing (% activity) of 25.8%.
Compound Cc1ccc(NC(=O)CCC(=O)N/N=C/c2ccco2)c(C)c1 has a cell killing (% activity) of 5.1%.
For N#CCc1ccc(OC(=O)c2cccnc2)cc1, the cell killing (% activity) was 0.5%.
COc1ccc(/C=N/Nc2nc3ccccc3o2)cc1OC showed a cell killing (% activity) of 33%.
Work on CCCCCC(O)c1cccc(OCc2ccc3ccccc3n2)c1 (stereo unspecified) yielded a cell killing (% activity) of 10.7%.
O=C(N/N=C/c1cc([N+](=O)[O-])ccc1O)/C(=C\c1cccs1)NC(=O)c1ccccc1 showed a cell killing (% activity) of 8.1%.
For CCN(CC)C(=O)CS(=O)CC(=O)Nc1cc(OCCOC)c(Cl)cc1Cl (stereo unspecified), the cell killing (% activity) was 3.5%.
COc1cccc(-c2cc(C(=O)N/N=C/c3ccc(OC)c(COC(C)=O)c3)c3ccccc3n2)c1 showed a cell killing (% activity) of 4.5%.
In the case of O=c1c(-c2ccccc2)cnc2n1CCS2, the cell killing (% activity) is reported as -3.9%.
For CC12C(=O)N(c3ccccc3)C(=O)C1C(c1ccccc1)N1CCCN12 (stereo unspecified), the cell killing (% activity) was 8.2%.
Work on Cc1nc2cc(NC(=O)NC3CC3)ccc2n1C yielded a cell killing (% activity) of 14.9%.
With O=C(NN1C(=O)C2C(C1=O)C1C=CC2C12CC2)c1ccccc1Cl (stereo unspecified) the cell killing (% activity) was 15.1%.
Compound COC(C(=O)Nc1ccc(S(=O)(=O)Nc2ccc(C)c(C)c2)cc1)c1ccccc1 (stereo unspecified) has a cell killing (% activity) of 19.1%.
Compound O=C(Nc1n[nH]c(C(F)(F)F)n1)c1cccs1 has a cell killing (% activity) of 2.7%.
In the case of CC(=O)c1sc(NC(=O)c2ccc(C)cc2)nc1C, the cell killing (% activity) is reported as 56.3% [at 5 µM] (active).
